Measured potencies and affinities stand elsewhere.
Each molecule was assayed against Golgi-associated PDZ and coiled-coil motif-containing protein (Homo sapiens) (UniProt Q9HD26) (assay: CAL PDZ peptide-binding inhibitors, dose response, biochemical, fluorescence polarization, Cerulean-tagged CAL PDZ, cherry-picks (AID 504773;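 note: 0% = DMSO neutral wells and -100% = excess unlabeled competitor peptide wells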)). Conditions: 1 h; series mostly up to 50 µM; activity change, negative = inhibition: at the top concentration;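 active = polarization signal falls with dose and the fitted half-maximal concentration is at or below ten times the sample's top valid dose; inconclusive = flat curve at 30 to 70% inhibition, or poor fit; inactive = signal rises, flat within 30%, or potency beyond limit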.

Activity change, negative = inhibition, inactive:
CCCOc1ccc(CC(=O)N/N=C\c2ccc(F)cc2)cc1 24.2%
CN(c1nc(-c2ccc(Br)cc2)cs1)C1CCS(=O)(=O)C1 (configuration not stated) 28.1%
COc1ccccc1C(=O)Nc1ccc2c(c1)CN(C(=O)CSC)CC2 5.71%
Cc1ccc(F)cc1N=Cc1c(O)c2ccccc2oc1=O 21.1%
C=CCOC(=O)C1=C(C)Nc2nc3ccccc3n2C1c1ccncc1 (configuration not stated) 6.47%
Cc1ccc(S(=O)(=O)N2CCN(C(=O)N(C)C)CC2)cc1 31.8%
Cn1nc(C(=O)N2CCCc3ccccc32)c2ccccc2c1=O -9.28%
CN(C)S(=O)(=O)c1ccc(Cl)c(NC(=O)CSc2nnnn2-c2ccc(O)cc2)c1 -24.1%
Cc1ccc(C)c(N(CC(=O)NC(C)(C)C)C(=O)CCC(=O)Nc2nccs2)c1 3.45%
O=S(=O)(c1cccc2ccccc12)N1CCCCC1 -41.9%
Cc1nn(C)c(C)c1S(=O)(=O)N1CCC(CO)(CC2CCCCO2)CC1 (configuration not stated) -8.34%
Cc1ccc(-n2c(SCC(N)=O)nnc2-c2ccco2)cc1 -58.1%
O=C1CSC(=Nc2ccccc2Cl)N1 5.39%
CCC(=O)c1cn(CC(=O)Nc2cccc(C)c2C)c2ccccc12 15.6%
CSc1ccc(CNCCCSc2ncccn2)cc1 -9.87%
COc1ccc(CN2CCCC(N3CCN(c4cccc(Cl)c4)CC3)C2)cc1OC (configuration not stated) 1.02%
CCCn1cnc2c(SCCc3ccccc3)nc(N)nc21 -32.1%
Cc1nc(N)c(CC(Br)CBr)c(Cl)n1 (configuration not stated) 5.44%
O=C(Nc1ccc([N+](=O)[O-])cc1)Nc1cnccn1 2.29%
COCCN(Cc1nc(C(c2ccccc2)c2ccccc2)no1)C(C)C 6.45%
Cc1ccc(NC(=O)CN(C)C(=S)NC2CC2)cc1 -2.76%
Cc1ccc2nc(NC(=O)COC(=O)c3ccncc3)sc2c1 5.09%
O=C(NCc1cccnc1)/C(=C/c1ccc(-c2cccc(C(F)(F)F)c2)o1)NC(=O)c1ccccc1 8.73%
O=C1c2ccccc2C(O)N1c1ccccc1 (configuration not stated) 8.17%
CCOCCCNC(=S)N1CCN(c2nc(-c3ccccc3)cs2)CC1 -0.951%
CC1(C2CC2)NC(=O)N(CC(=O)NCC(=O)Nc2ccc(F)c(F)c2F)C1=O (configuration not stated) 22.9%
O=C1CN(C(=O)CC2C(=O)NCCN2Cc2ccccc2C(F)(F)F)CCN1 (configuration not stated) 6.69%
CC(=O)Nc1cccc(NC(=O)CSc2nnc(NC(=O)c3ccco3)s2)c1 14.6%
Cc1ccc(SCC(=O)NCc2ccc(F)cc2)cc1 10.2%
COc1ccc2ccn(S(=O)(=O)c3ccccc3)c2c1 -31.3%
CC1CCCCC1NCC(=O)NCc1ccc(F)cc1 (configuration not stated) -33.3%
Cc1[nH]c2ccccc2c1C(=O)CSc1nc2ncc(Cl)cc2[nH]1 27.6%
Cc1cc(C)c2nc(-c3ccncc3)cc(C(=O)N3CCN(Cc4ccccc4Cl)CC3)c2c1 -33.1%
O=C(COC(=O)CNC(=O)c1cccc([N+](=O)[O-])c1)NCc1ccco1 9.03%
COc1ccccc1NC(=O)c1c([N+](=O)[O-])cnn1C 25.3%
CCOC(=O)C1CCN(C(=O)C2CC(=O)N(c3ccc4c(c3)OCCO4)C2)CC1 (configuration not stated) 12.5%
Cc1cc(/C=C2\SC(=O)N(C)C2=O)c(C)n1-c1ccc(O)cc1 7.87%

— PubChem BioAssay AID504773 (Broad Institute, 2011)
